About 5,300 (4.4%) of roughly 120,000 compounds were called active. About 22% were inconclusive and are not listed. Calls come from the whole dose curve; as a rule, active = well fitted inhibition curve with a large enough effect; inconclusive = small, poorly fitted or top-dose-only effect; inactive = no such curve, though single readings can be large or run the other way. What follows is part of a selection rich in actives, with near analogues and random picks from the rest. A call without a number means that no potency is given here.
Experiment: qHTS Primary assay for Inhibitors of Plasmodium falciparum Dd2 growth in vitro; note: nearly all actives have a fitted effect of over 65% in size
Settings: P. falciparum Dd2 growth, SYBR Green, 72 h; series mostly up to 28.9 µM
Summary of the method: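 Readout: SYBR Green fluorescence, 485 nm excitation, 535 nm emission, after ~16 h lysis at 37C. Before that, Dd2-infected red cells (2.5% hematocrit) grew 72 h with compound, 29 uM top final concentration.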
Potency is the fitted concentration of half-maximal effect.

SMILES	Potency	outcome
O=C(Cn1ccn2nc(-c3ccccc3)c(CO)c2c1=O)Nc1cc(F)ccc1Cl	inactive	
Cc1nn2c(c1-c1ccccc1N1CCCC1)N(C(=O)c1ccc(Oc3ccccc3)cc1)CCC2	inactive	
Cc1nn(-c2ccccc2)c(C)c1CN1CCCC12Cc1ccccc1CNC2=O (stereo not given)	2.24 µM (active)	
COc1cccc(CC(=O)NC2CCN(c3cc(-c4ccccc4)[nH]n3)C2)c1 (stereo not given)	inactive	
CSc1nccc(N2CCC(c3nccn3Cc3cccnc3)CC2)n1	inactive	
O=C(Cn1cccc1-c1nc(-c2ccc(F)cc2)no1)Nc1cc(F)cc(F)c1	inactive	
CCC(C)NC(=O)CN1CN(c2ccccc2)C2(CCN(C(=O)c3ccccc3OC)CC2)C1=O (stereo not given)	inactive	
Cc1cc(C)n(CC(=O)N2CC[C@@H]3CN(S(C)(=O)=O)[C@@H]3C2)n1	inactive	
COc1ccc(CN2CC[C@@H]3CN(S(C)(=O)=O)[C@@H]3C2)c(OC)c1	inactive	
COc1ccc(-c2nc3c(c(SCC(=O)Nc4ccc(C(=O)O)cc4)n2)Cc2ccccc2O3)cc1	inactive	
Cc1ccc(CN2CCc3nc(N4CCN(C)CC4)ncc3C2)cc1	inactive	
O=C(c1cccs1)N1CCCCCC1CN1CCCC1 (stereo not given)	1.26 µM (active)	
CC1=C[C@@H](CNC2CCN(C)CC2)[C@H](C(C)C)C[C@H]1Cc1nc2ccccc2[nH]1	7.08 µM (active)	
COc1ccc(CCNC(=O)c2ccc(-n3c(C)cc4c3CCCC4)cc2)cc1OC	11.2 µM (active)	
Cn1nnnc1SCCCNCc1ccc(Cl)cc1	inactive	
CCCC(=O)N1CCC(N2C(=O)C(O)C23CCCCC3)CC1 (stereo not given)	inactive	
CCc1nc2c(c(-c3ccc(Cl)cc3)n1)CCN([S+](=O)([O-])c1cccs1)CC2	12.6 µM (active)	
C[S+](=O)([O-])N1Cc2ccccc2CC2(CCN(Cc3cccnc3)CC2)C1	inactive	
CC(C)c1ccc(C2CC(=O)N3CN(C4CCCCC4)CSC3=C2C#N)cc1 (stereo not given)	11.2 µM (active)	
O=C(CN1C(=O)C(c2ccccc2)=NC12CCCC2)N1CCN(c2ccccc2)CC1	inactive	
CN(C)c1nc2c(c(=O)[nH]1)CCN(Cc1ccncc1)CC2		inactive [at 5.79 µM]
Cc1cccc(C)c1NC(=O)N1CCC(OC2CCN(S(C)(=O)=O)CC2)CC1	inactive	
COc1cccc(-c2cc(C(=O)N3CCC(c4nn(C)c(=O)n4C(C)C)CC3)[nH]n2)c1	inactive	
COc1cc(NC(=O)NCC2CCN(Cc3ccc(C)cc3)CC2)cc(OC)c1OC	inactive	
O=C1Cc2c(-c3ccc(Oc4ccccc4)cc3)n[nH]c2CN1CCc1ccncc1	11.2 µM (active)	

SMILES	Potency	outcome
Cc1cccc(-c2noc(CCC(=O)N[C@H]3CC[C@H]3NC3CCCC3)n2)c1	inactive	
CC[C@@]1(C(=O)O)C[C@H](C(=O)NCCCO)[C@H](c2ccc(OC)cc2)N1C	inactive	
CC(=O)NCC1Cn2cccc2CN1Cc1ccccc1 (stereo not given)	inactive	
CCOc1ccc2c(n1)CCN(C(=O)c1ccccc1C)C2	inactive	
CC(=O)c1ccc(NC(=O)COc2ccccc2-c2nc(-c3ccccc3)no2)cc1	inactive	
CCOc1ccccc1CNC(=O)C1CCCN(S(=O)(=O)c2ccc3c(ccn3C)c2)C1 (stereo not given)	inactive	
Cn1cc(CN2CCOC[C@H](Oc3ccc(S(C)(=O)=O)cc3)C2)c2ccccc21	10 µM (active)	
COc1ccc(-c2nc(C(C)C)nc3c2CN(C(=O)c2ccccc2F)CC3)cc1	inactive	
O=C(NCC1CC1)c1nc2c(o1)CCN(Cc1cccc(F)c1F)CC2	inactive	
CC1=C[C@@H](CNC(C)C)[C@H](C(C)C)C[C@H]1Cc1nnc(-c2ccc(N(C)C)cc2)o1	3.55 µM (active)	
CCn1nccc1C(=O)N1CCCC(c2nc(-c3cccnc3)no2)CCNC(=O)CC1 (stereo not given)	inactive	
Cc1cc(Cn2cc3c4c(cccc42)[C@H](CC(C)C)N[C@H](C(=O)N2CCCCCC2)C3)no1	inactive	
Cc1ccc2nc3n(c2c1)[C@@H](CNC(=O)c1ccc(C#N)cc1)COC3	inactive	
CN(Cc1ccccc1)C(=O)C1CCCN(c2cnn(Cc3ccccc3)c(=O)c2)C1 (stereo not given)	inactive	
O=C(CCCN1C(=O)C(c2ccccc2)Oc2cccnc21)NCCc1noc(-c2ccncc2)n1 (stereo not given)	inactive	
COc1cc(C(=O)Nc2ccc(-n3c(C)nc4ccccc4c3=O)cc2)cc(OC)c1OC	inactive	
COc1ccc(Nc2ncc(C(=O)Nc3cc(C)ccc3OC)c3ccccc23)cc1	inactive	
O=c1cc(N2CCOCC2)cnn1Cc1cc(C(F)(F)F)ccc1F	inactive	
Cc1ccc(Oc2c(C(F)(F)F)oc3c(CN4CCCCC4)c(O)ccc3c2=O)cc1	3.55 µM (active)	
COC(=O)CNC(=O)N1CCOC(c2ccc(Cl)c(Cl)c2)C1 (stereo not given)	inactive	
COc1ccc(Cl)cc1NC(=O)CSc1nc(=O)[nH]c2c1CCCC2	inactive	
O=C(Cc1ccc(F)cc1)N1CCCC(c2nn(-c3ccc(Cl)cc3)c(=O)[nH]2)C1 (stereo not given)	inactive	
COc1ccc([C@H]2C[C@@H](O)[C@@H](O)[C@@H]2NC(=O)c2ccccc2)cc1	inactive	
O=[S+]([O-])(c1ccc(Br)cc1)c1nnn2c1nc(NC1CC1)c1ccccc12	inactive	
O=C(Nc1cccnc1)N[C@@H]1C[C@H](CO)[C@@H](O)[C@H]1O	inactive	
